These results are taken from PubChem BioAssay.

Assay [1] concerns XIP peptide (Xip251-270) binding. The experiment in a line: small-molecule binders of XIP peptide, primary screen, biochemical, small-molecule microarray, fluorescence 635/667 nm, 0.1 µg/mL protein (AID 1182). As to conditions: fluorescent protein binding, 635 nm, higher = more signal, called active from +8 up or from −8 down.
In a further assay the test system is XIP peptide (Xip251-270). The experiment in a line: small-molecule binders of XIP peptide, primary screen, biochemical, small-molecule microarray, fluorescence 635/667 nm, 0.5 µg/mL protein (AID 1183). The settings on record: small-molecule microarray binding, fluorescence 635 nm; higher = more signal.
Assay [2] is described as follows: Plasmodium falciparum growth inhibition, primary screen, strain 3D7, DAPI fluorescence, 100 nL (AID 1184).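 Note: parasites grown inside human red blood cells in medium with human serum.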 The settings on record: P. falciparum 3D7 growth, 3 d, higher = more signal.
For assay [3], the target named is Homeobox protein Hox-A13 (Mus musculus) (UniProt Q62424). The assay is described as follows: inhibitors of HoxA13-DNA binding, primary screen, biochemical, fluorescence polarization, labeled oligonucleotide (AID 1185). As to conditions: 15 min, higher = more signal, called active from +8 up or from −8 down. On the technique in general: In fluorescence polarisation assays a small probe gives low polarisation when free and higher when bound to something large.
Sequence of Homeobox protein Hox-A13 (Mus musculus) (Q62424 whole entry, looked up): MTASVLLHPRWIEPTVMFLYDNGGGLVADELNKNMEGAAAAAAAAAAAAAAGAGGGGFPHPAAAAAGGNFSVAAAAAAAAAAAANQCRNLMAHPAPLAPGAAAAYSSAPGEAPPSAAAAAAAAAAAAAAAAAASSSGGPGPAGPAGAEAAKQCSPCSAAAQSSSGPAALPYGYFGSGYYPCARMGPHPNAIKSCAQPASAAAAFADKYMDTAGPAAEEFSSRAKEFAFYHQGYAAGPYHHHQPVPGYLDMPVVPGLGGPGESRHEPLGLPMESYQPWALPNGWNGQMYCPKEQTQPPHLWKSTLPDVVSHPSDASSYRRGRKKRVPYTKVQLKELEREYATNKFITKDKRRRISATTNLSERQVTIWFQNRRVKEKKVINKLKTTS

Assay [4] in a line: inhibitors of hydroxyurea-induced Chk1 phosphorylation, primary screen, imaging, HeLa, phospho-Chk1 antibody, percent positive cells (AID 1186). The settings on record: hydroxyurea-induced phospho-Chk1 immunofluorescence imaging, higher = more signal.
Assay [5] in a line: inhibitors of hydroxyurea-induced Chk1 phosphorylation, primary screen, imaging, HeLa, phospho-Chk1 nuclear intensity (AID 1187). The settings on record: hydroxyurea-induced phospho-Chk1 immunofluorescence imaging, higher = more signal.

Activity calls are given as the source filed them. Unless noted, the rule behind the calls is not given here.

Take `CCCCN1CC=CC23O[C@@H]4C=CCOC(=O)[C@@H]4[C@H]2C(=O)N(CCCO)[C@@H]3C1=O` (some centres not stated): the composite z-score in assay [1] was 0.769 (inactive); with XIP peptide (Xip251-270) it was -0.374. Moreover, the z-score in assay [2] was -1.81; in assay [3], -4.48 (inactive); in assay [4], -0.247 (inactive); in assay [5], -0.169 (inactive).
As for `CN1C(=O)C2C=CC(C(O)c3c(F)cccc3Cl)N(Nc3ccccc3)C2C1=O` (configuration not stated), the composite z-score was -0.108 (inactive) in assay [1] and 0.324 in the assay on XIP peptide (Xip251-270). Further, the z-score in assay [2] was 1.04; in assay [3] it was -3.42 (inactive); in assay [4] it was 0.563 (inactive); in assay [5] it was 0.463 (inactive).
Turning to `CC(=O)n1cc(C(O)C2C=CC3C(=O)N(c4ccccc4)C(=O)C3N2Nc2ccccc2)c2ccccc21` (configuration not stated), the composite z-score in assay [1] was 0.853 (inactive); in the assay on XIP peptide (Xip251-270) it was -0.515. The z-score was -0.4 in assay [2], -3.42 (inactive) in assay [3], 0.863 (inactive) in assay [4] and 0.355 (inactive) in assay [5].
Turning to `COC(=O)[C@H](Cc1ccccc1)N1CC(/C=C/C2CC2)=C[C@@H]1[C@@H](O)Cc1ccccc1`, the figures for the composite z-score (in assay [1]; in the assay on XIP peptide (Xip251-270)) were 0.971 (inactive) and 0.639, respectively. The z-score in assay [2] was -0.547; in assay [3] it was -5.53 (inactive); in assay [4], -0.613 (inactive); in assay [5] it was -0.713 (inactive).
As for `COc1ccc([Si](C)(C)[C@H]2[C@H](CCO)O[C@@]3(C(=O)N(Cc4cccc(N5CCCCC5=O)c4)c4ccccc43)[C@@H]2C)cc1`, the composite z-score is 1.41 (inactive) in assay [1] and 0.589 with XIP peptide (Xip251-270). The z-score was -2.7 in assay [2], -5.06 (inactive) in assay [3], -1.36 (inactive) in assay [4] and -0.572 (inactive) in assay [5].
With `CC(C)(C)OC(=O)CC[C@]1(C(=O)O)N=C(c2ccc(OCCCO)cc2)O[C@H]1c1ccccc1CN=[N+]=[N-]`, the composite z-score is 0.109 (inactive) in assay [1] and 0.405 in the assay with XIP peptide (Xip251-270). The z-score is -0.711 in assay [2], -4 (inactive) in assay [3], -0.287 (inactive) in assay [4] and -0.499 (inactive) in assay [5].
With `O=C1c2ccccc2[C@](Cc2ccccc2I)(C(=O)NCc2ccccc2)[C@H](c2ccc(CO)cc2)N1C1CCCCC1`, the composite z-score was 0.353 (inactive) in assay [1] and 0.713 with XIP peptide (Xip251-270). The z-score in assay [2] was -1.34; in assay [3] it was -2.27 (inactive); in assay [4], -0.353 (inactive); in assay [5] it was -0.12 (inactive).
As for `COCC(=C=CC[C@H](O)c1cccc(OCCO)c1)C[C@H](O)c1ccccn1`, the composite z-score in assay [1] is 0.198 (inactive); in the assay on XIP peptide (Xip251-270), 0.157. The z-score in assay [2] is -0.737; in assay [3] it was -4.27 (inactive); in assay [4] it was -0.028 (inactive); in assay [5], 0.745 (inactive).
As for `COC(=O)[C@@]1(Cc2ccc(OC)cc2)[C@H]2c3cc(C(=O)N(C)C)n(CCc4c[nH]c5ccc(O)cc45)c3C[C@H]2CN1C(=O)c1ccccc1`, the figures for the composite z-score (in assay [1]; in the assay on XIP peptide (Xip251-270)) were 0.545 (inactive) and 0.657, respectively. Also, the z-score in assay [2] is -1.73; in assay [3], -1.44 (inactive); in assay [4], 0.453 (inactive); in assay [5] it was -0.541 (inactive).
With `CCCCC(=C=CC[C@@H](O)c1ccc(OCCO)cc1)C[C@@H](O)COCc1ccccc1`, the composite z-score in assay [1] is 0.117 (inactive); with XIP peptide (Xip251-270) it was 0.408. Besides, the z-score in assay [2] is -2.73; in assay [3], -4.47 (inactive); in assay [4] it was -0.263 (inactive); in assay [5] it was 0.737 (inactive).
As for `CC(=O)NCCCC[C@@H]1NC(=O)[C@@H]2C[C@H](C(=O)O)[C@H](c3ccc(O)cc3)N2C1=O`, the composite z-score in assay [1] is 3.54 (inactive); in the assay on XIP peptide (Xip251-270), -0.0306. For the same compound, the z-score in assay [2] was 0.174; in assay [3], -2.19 (inactive); in assay [4], 0.318 (inactive); in assay [5], 0.202 (inactive).
`CN(C)C(=O)[C@@]1(Cc2ccccc2N=[N+]=[N-])COC(c2ccc(OCCCO)cc2)=N1`: the composite z-score in assay [1] is 0.472 (inactive); with XIP peptide (Xip251-270), 0.605. In addition, the z-score in assay [2] is -1.8; in assay [3], -5.84 (inactive); in assay [4], -0.408 (inactive); in assay [5], -0.362 (inactive).
Turning to `[N-]=[N+]=Nc1ccccc1[C@H]1OC(c2ccc(OCCCO)cc2)=N[C@@]1(CCS(=O)(=O)c1ccccc1)C(=O)N1CCCCC1`, the composite z-score in assay [1] was 0.154 (inactive); in the assay with XIP peptide (Xip251-270) it was 0.755. In addition, the z-score in assay [2] was -2.19; in assay [3], -1.18 (inactive); in assay [4], -0.483 (inactive); in assay [5], -0.458 (inactive).
`CCCNC(=O)[C@@]1(c2ccc([N+](=O)[O-])cc2)CC(=O)N(C2CCCCC2)[C@@H]1c1ccc(CO)cc1I`: the composite z-score in assay [1] is 0.423 (inactive); in the assay with XIP peptide (Xip251-270) it was 0.845. The z-score is -1.66 in assay [2], -5.34 (inactive) in assay [3], -0.0439 (inactive) in assay [4] and 0.329 (inactive) in assay [5].
Take `NC(=O)N1C(=O)C2C(C1=O)C1C=C(c3ccc(CO)cc3)C2C(C2CC2)N1Cc1sc2ccccc2c1Cl` (configuration not stated): the composite z-score in assay [1] is 0.703 (inactive); with XIP peptide (Xip251-270), 0.726. Besides, the z-score in assay [2] was -2.1; in assay [3], -2.31 (inactive); in assay [4], -0.0244 (inactive); in assay [5], -0.0866 (inactive).
Turning to `C=CCNC(=O)[C@@H]1[C@H]2C(=O)O[C@H](c3ccccc3)[C@H](c3ccccc3)N2[C@H](c2ccccc2OCCO)[C@@]12C(=O)N(C(=O)OCCOC)c1ccc(C#CC3=CCCCC3)cc12`, the composite z-score in assay [1] is 0.0103 (inactive); with XIP peptide (Xip251-270), 0.769. The z-score in assay [2] is -2.08; in assay [3], 1.31 (inactive); in assay [4] it was -0.136 (inactive); in assay [5], -0.103 (inactive).
Take `COc1cc2c(cc1OC)CN(C(=O)[C@@H]1[C@H]3C(=O)O[C@H](c4ccccc4)[C@H](c4ccccc4)N3[C@H](c3ccccc3OCCO)[C@@]13C(=O)Nc1ccc(C#CC4(O)CCCCCC4)cc13)CC2`: the composite z-score is 0.863 (inactive) in assay [1] and 0.822 in the assay on XIP peptide (Xip251-270). In addition, the z-score in assay [2] is -1.67; in assay [3], 2.22 (inactive); in assay [4], -0.517 (inactive); in assay [5], -0.522 (inactive).
